# hDAT+cocaine: modulates human dopamine transporter uptake under cocaine; Q01959; LLC-PK1 hDAT cells, [14C]-dopamine uptake with cocaine IC80; actives deviate in either direction; B-score at 10 µM; actives 1.3% (n = 110,000); AID 449768;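 active = Z score or B-score, a plate-position-corrected score, falls beyond the plate's 99.7% confidence bounds, in either direction; inactive = both scores lie inside the 99.7% bounds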;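 note: scored against the spread of the other compound wells on the same plate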
# Target sequence (Q01959 whole entry, looked up): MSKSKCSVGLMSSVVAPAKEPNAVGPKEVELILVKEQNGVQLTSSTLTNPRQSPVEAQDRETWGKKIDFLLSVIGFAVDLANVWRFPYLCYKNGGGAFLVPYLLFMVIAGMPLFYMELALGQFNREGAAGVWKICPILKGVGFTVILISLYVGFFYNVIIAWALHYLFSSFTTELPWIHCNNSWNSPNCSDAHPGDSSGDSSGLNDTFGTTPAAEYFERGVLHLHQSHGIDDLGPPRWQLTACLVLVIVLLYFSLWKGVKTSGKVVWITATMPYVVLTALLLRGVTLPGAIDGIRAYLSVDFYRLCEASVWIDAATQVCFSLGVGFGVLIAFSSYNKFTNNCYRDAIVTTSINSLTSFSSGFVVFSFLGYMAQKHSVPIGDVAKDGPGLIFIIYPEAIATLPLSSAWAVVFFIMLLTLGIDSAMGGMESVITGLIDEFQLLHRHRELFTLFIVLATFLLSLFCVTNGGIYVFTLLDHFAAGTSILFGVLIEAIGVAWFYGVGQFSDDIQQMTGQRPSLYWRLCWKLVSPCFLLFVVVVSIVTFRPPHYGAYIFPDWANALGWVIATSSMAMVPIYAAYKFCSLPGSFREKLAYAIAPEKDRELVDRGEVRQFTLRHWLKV
# PostGolgi ctrl: yeast control strain growth, post-Golgi counter-screen; inhibition, % at 10 µM; efflux-deficient yeast background strain, growth absorbance A615, 16 h; AID 738; actives 5% (n = 98,000)
# Cav32 inh: inhibitors of human Cav3.2 T-type calcium channel; O95180; actives 4% (n = 100,000); Cav3.2-expressing cells, Fluo-4 calcium fluorescence FDSS; stronger effect = lower value; B-score at 10 µM;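 active = single-dose well whose peak fluorescence ratio is a statistical outlier from its plate by either plate-standardised score or position-corrected B-score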
# PLAP activator: activates human placental alkaline phosphatase | AID 696 | activation fold at 20 µM | purified PLAP enzyme, luminescent substrate read-out; stronger effect = higher value | P05187 | actives 1.2% (n = 96,000); in the data active = activation fold above about 2
# PostGolgi yeast: growth inhibition of a yeast mutant, post-Golgi transport screen; post-Golgi transport phenotypic cell assay; inhibition, % at 10 µM; actives 0.9% (n = 98,000);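 note: yeast cells grown in 1536-well plates; yeast grown about 18 h at 30C before absorbance read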
# Starred values were filed as active, the others as inactive; x = no result shown. A selection: hits, their analogues and other compounds. The true share with any hit is near 9.6%. Cut-off read from the data, not from the text of the source, unless noted: active = inhibition above about 30%; inactive = the rest.
SMILES,hDAT+cocaine,PostGolgi ctrl,Cav32 inh,PLAP activator,PostGolgi yeast
O=C(Nc1nnc(-c2ccc3c(c2)CCCC3)o1)c1ccc(Cl)cc1Cl,0.0036,30,-3.2*,1.2,85*
CCN(CC(=O)Nc1c(C(=O)OC)[nH]c2ccc(C)cc12)c1ccc2c(c1)OCO2,0.94,53*,0.42,1.2,-2
CCOC(=O)C1CCN(c2ncnc3c2oc2ccc(Cl)cc23)CC1,2.3,33*,-1.5,1.5,5
COc1cccc(-c2nn3c(-c4cccc(C)c4)nnc3s2)c1,0.53,44*,-1.9,1.1,1
CCOC(=O)c1c(NC(=O)CSc2nnc(-c3ccccc3C)n2C)sc(C(C)=O)c1C,0.33,19,-3.2,1.6,-3
CC(=O)c1ccc(OCC(O)Cn2nnc3ccccc32)cc1 (stereo not given),0.2,15,0.88,1.3,5
CC(=O)c1c(C)[nH]c(C(=O)OCC(=O)N2CCc3ccccc32)c1C,-2.6*,-8,-0.88,1.2,2
O=C(Oc1cccc(NC(=O)c2ccco2)c1)c1cccc(S(=O)(=O)N2CCCCC2)c1,-7.9*,6,-1.5,1,-3
COc1ccc2nc(SCC(=O)N(C)C3CCCCC3)c(C#N)cc2c1,1.1,23,-3.7,1.3,12
O=C(CCC(=O)OCc1ccc(C(=O)Oc2ccccc2)cc1)Nc1cccc2ccccc12,-0.23,2,-0.078,0.9,10
Cc1ccc(Nc2nc(N)nc(CN3CCN(C(=O)c4ccco4)CC3)n2)cc1Cl,2.4,6,2.1,1.7,4
COc1ccc(N2C(=O)CCC(C(=O)N3CCCCCC3)C2c2ccc(OC)c(OC)c2)cc1 (stereo not given),0.16,14,0.9,1.2,11
COCCn1cnnc1SCC(=O)Nc1ccccc1C(=O)Nc1ccc2c(c1)OCO2,-0.54,5,0.7,1,-3
Cc1cccc(OCc2n[nH]c(=S)n2C2CCCCC2)c1,0.52,x,-1.9,x,x
CCOc1ccccc1CNC(=O)c1cc2oc3ccccc3c2n1CC,-0.76,31*,-5*,1.1,-7
COC(=O)CN1C(=O)COc2ccc(Cl)cc21,-0.04,x,-0.25,x,x
CCOC(=O)C(C)n1cnc2c(nnn2Cc2ccc(Cl)cc2)c1=O (stereo not given),0.73,-5,-4.5*,0.8,-2
CCOC(=O)CS(=O)(=O)c1nc(-c2ccccc2)cc(C(F)(F)F)n1,-0.33,x,0.96,1.5,x
OC(Cn1cncn1)c1ccc(Cl)cc1 (stereo not given),0.055,-5,-0.55,0.9,4
Cc1sc(-c2ccncc2)nc1OC(=O)c1cc(Cl)cc(Cl)c1,-1.6,32*,-0.53,0.9,-3
COC(=O)c1ccsc1NC(=O)CN1C(=O)CCC1=O,-1.1,x,0.7,x,x
O=C1CCCC2=C1C(c1ccc(Cl)cc1)C1C(=O)c3ccccc3C1=N2 (stereo not given),2.6*,43*,-4,1.1,10
O=C(NC1(C(F)(F)F)NC(=O)N(c2ccc(F)c(Cl)c2)C1=O)c1ccncc1 (stereo not given),-3*,0,0.67,1.2,-2
CCC(C)(C)n1nnnc1C(c1ccc(C)cc1)N(Cc1ccco1)Cc1cccs1 (stereo not given),1.4,17,-5.8*,0.9,-3
Cc1ccc(Sc2c(C=O)c3ccccc3n2C)cc1,-0.34,45*,-0.028,1.1,7
SMILES,hDAT+cocaine,PostGolgi ctrl,Cav32 inh,PLAP activator,PostGolgi yeast
COc1cccc(C(=O)NC2CCN(C(=O)N3c4ccccc4Sc4ccccc43)CC2)c1,1.7,5,-3.9*,1.9,10
CCN(Cc1nc2ccccc2c(=O)[nH]1)Cc1nc2cc(OC)c(OC)cc2c(=O)[nH]1,1.3,15,0.51,2.2*,8
C=CCc1cccc2cc(C(=O)N(CC)CC)c(=O)oc12,-0.14,1,1.6,1.1,-15
Cc1sc(NC(=O)C2CCCCC2C(=O)O)c(C(N)=O)c1C (stereo not given),0.46,5,-4.2*,1,-1
CC1(CC(=O)N/N=C/c2ccc(OCc3ccc(Cl)cc3Cl)cc2)OCCCO1,3.4*,42*,-0.75,1.7,1
Cc1cccc(OCC(=O)NC(C)C(=O)N/N=C/c2c(OCc3ccccc3)ccc3ccccc23)c1 (stereo not given),0.18,12,-6.8*,1.6,6
Cc1sc(NC(=O)C2CCCCC2C(=O)O)c(C(N)=O)c1-c1ccccc1 (stereo not given),1.5,-1,0.72,1,2
O=C(Nc1ccc(N2CCCC2)cc1)c1ccccc1F,0.19,x,0.78,x,x
O=C(CN1CCCN(S(=O)(=O)c2ccc(Br)s2)CC1)Nc1ccc(Cl)cc1,-0.47,65*,-2.8,1,14
CCCCN(Cc1ccco1)C(=O)c1cc2c(=O)[nH]c3ccc(C)cc3c2s1,0.87,36*,-0.18,1.5,0
Cc1oc(-c2cccc(Cl)c2)nc1CN1CCCC(C(=O)NCc2ccco2)C1 (stereo not given),0.47,10,-1.5,1.3,1
O=c1c2c(nc(NCCO)n1CC1CCCCC1)-c1ccccc1CC21CCCC1,-0.31,23,-2.7,1.6,18
COC(=O)CCS(=O)(=O)c1nc(-c2ccccc2)cc(C(F)(F)F)n1,-0.94,57*,0.21,1,0
CCCCCOC(=O)C1[C@H]2C(=O)N(CCCOC)C[C@]23C=C[C@H]1O3 (stereo not given in full),-0.67,1,-0.026,1.6,1
O=C(C1CCCN(S(=O)(=O)c2ccc(F)cc2)C1)N1CCCC1 (stereo not given),0.42,9,0.82,0.9,-9
O=C(c1cc2nc(-c3ccccc3)cc(-c3ccccc3)n2n1)N1CCN(C(=O)c2ccco2)CC1,1.8,8,-0.17,1.1,-14
Clc1ccc2[nH]c(-c3ccccc3)cc2c1,-0.12,42*,0.46,1,-6
CC(NC(=O)c1ccc(Cl)cc1)C(=O)NC1=NCCS1 (stereo not given),-0.0054,-3,0.8,1.1,-9
CCc1ccc(NC(=O)CSc2nnc(SCC(=O)Nc3ccc(CC)cc3)n2N)cc1,-0.33,-7,-1,0.8,-2
CN(C)c1ccc(C(=O)OCC(=O)NC2CCCCC2)cc1,-1.3,-9,0.31,1,-1
CC(C)Sc1oc(-c2ccco2)nc1S(=O)(=O)c1ccc(F)cc1,0.7,21,-5.3*,x,3
Cc1ccc2nc(SCC(=O)N3c4ccccc4CC3C)c(C)cc2c1 (stereo not given),-0.78,28,-2,0.9,-12
COC(=O)C1=C(C)N(CCCC(=O)O)C(=O)NC1c1cccc(Cl)c1Cl (stereo not given),0.62,x,1.5,x,x
COc1ccc(C2NC(=O)NC(c3ccccc3)=C2c2nc3ccccc3s2)cc1 (stereo not given),0.063,15,-5.8*,1,-3
Cc1nc(SC2CCOC2=O)c2c(C)c(C)sc2n1 (stereo not given),-0.49,36*,0.021,1,9
C=CCn1c(SC(C)C(=O)NCCC2=CCCCC2)nc2ccccc2c1=O (stereo not given),1.8,32*,-6.1*,1.1,-7
